In the library only some 1.9% were active in any assay of this set; here they are far more common.
BaF3 tox: parental Ba/F3 cell viability inhibition, counter-screen for JAK2V617F inhibitor project, murine pro-B, CellTiter-Glo luminescence. actives 1.1% (n = 220,000). CellTiter-Glo ATP luminescence. inhibition, % at 5.6 µM;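 active = inhibition above a per-campaign cutoff, the mean inhibition of all tested compounds plus 3 SD, cut at about 27% in these data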;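 note: 0% = DMSO wells and 100% = JAK Inhibitor I control wells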
KLF5 inhibitor: KLF5 expression inhibitors, primary screen, DLD-1 cells, luminescence | DLD-1 KLF5 promoter-luciferase reporter | actives 0.23% (n = 290,000) | inhibition, % at 5 µM;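 active = inhibition above a per-plate limit of that plate's mean compound inhibition plus 3 SD, cut at about 60% in these data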;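 note: 0% = DMSO wells and 100% = LY294002 at 200 µM; higher means less KLF5 promoter-driven luciferase light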
APP 5UTR inh: inhibitors of APP translation via 5'UTR reporter, primary screen, APP 5'UTR luciferase, SH-SY5Y cells; SH-SY5Y APP 5'UTR-luciferase reporter, luminescence; inhibition, % at 2 µM; actives 0.82% (n = 190,000); AID 1285, 2008;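 active = inhibition above a set limit, derived from the sample mean plus 3 SD, cut at about 45% in these data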
Ba/F3 V617F tox: reduced viability of JAK2V617F-dependent Ba/F3 cells, primary screen, JAK2V617F inhibitor project, cell-based, Ba/F3 EpoR-JAK2V617F, luminescence. ATP luminescence. inhibition, % at 5.6 µM. actives 1.1% (n = 220,000). AID 1446, 2008;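 active = inhibition above the campaign mean plus 3 SD over all tested compounds, cut at about 24% in these data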;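 note: cytokine-independent growth of Ba/F3 cells driven by EpoR plus mutant JAK2; 0% = DMSO-treated cells and 100% = JAK inhibitor I control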
IEC-6 tox-1: cytotoxicity in IEC-6 intestinal epithelial cells, primary screen, cytotoxicity control for KLF5 inhibitor project, cell-based, luminescence; actives 0.78% (n = 290,000); IEC-6 cytotoxicity, luminescence viability; AID 1825, 2009; inhibition, % at 5 µM;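 note: 0% = plate median of test compound wells and 100% = cytotoxic reference compound wells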
BaF3 tox 2: parental Ba/F3 cell viability inhibition, counter-screen for JAK2V617F inhibitor project, murine pro-B, CellTiter-Glo luminescence. shares compounds with Ba/F3 V617F tox. cells kept alive by added IL-3. AID 1520, 2009. actives 31% (n = 580). inhibition, % at 5.6 µM;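 active = cell growth inhibition above the hit limit set in the earlier mutant JAK2 cell screen, cut at about 27% in these data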;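 note: plate controls were DMSO-treated cells for no effect and JAK Inhibitor I control wells for full effect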
JAK2V617F confrm: viability loss in Ba/F3 EpoR-JAK2V617F cells, confirmation, JAK2V617F inhibitor project, cell-based, luminescence, triplicate; shares compounds with Ba/F3 V617F tox; CellTiter-Glo luminescence; inhibition, % at 5.6 µM; actives 66% (n = 580); AID 1521, 2009;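 active = mean inhibition above the hit cutoff derived in the earlier primary screen, cut at about 25% in these data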;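 note: 0% = DMSO-treated cells and 100% = JAK inhibitor I control wells; higher means lower luminescence from reduced cell ATP and viability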
KLF5 inh confirm: KLF5 expression inhibitors, confirmation, DLD-1 cells, luminescence; actives 79% (n = 610); DLD-1 KLF5 promoter firefly luciferase reporter; shares compounds with KLF5 inhibitor; inhibition, % at 4 µM; AID 1834, 2009;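 active = inhibition above a set limit taken from the earlier primary screen, cut at about 63% in these data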;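 note: 0% = DMSO wells and 100% = LY294002 at 200 µM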
IEC-6 tox-2: cytotoxicity in rat IEC-6 cells, cytotoxicity control for KLF5 inhibitor project, cell-based, luminescence, triplicate; shares compounds with KLF5 inhibitor; actives 56% (n = 610); IEC-6 rat intestinal cells, viability luminescence; inhibition, % at 4 µM; AID 1905, 2009; in the data active = inhibition above about 23%;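 note: cells exposed to compounds for 48 hours before viability read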
IEC-6 tox confirm: cytotoxic compounds in IEC-6 epithelial cells, confirmation, cytotoxicity control, cell-based, luminescence | shares compounds with IEC-6 tox-1 | IEC-6 rat intestinal epithelial viability | inhibition, % at 5 µM | actives 63% (n = 1,900);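 note: 0% = vehicle and 100% = reference cytotoxic drug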
Numbers without * were called inactive; · = not tested or not shown. Cut-off read from the data, not from the text of the source, unless noted: active = inhibition above about 22%; inactive = the rest.

SMILES	BaF3 tox	KLF5 inhibitor	APP 5UTR inh	Ba/F3 V617F tox	IEC-6 tox-1	others
CN(C)C(=O)Oc1ccc(OCc2nc3ccccc3[nH]2)cc1	23	-92	-88	24*	14	BaF3 tox 2=31*;JAK2V617F confrm=34*
C=CCn1c(O)c(C(C)=NCc2cccnc2)c(=O)[nH]c1=O	5	-14	7	-3	2
C/C(=N\N1CCCCCC1)c1c(O)n(C)c(=O)n(C)c1=O	-1	-12	·	-2	4
Nc1ccc2ccc3cccc[n+]3c2c1	·	-16	·	·	-4
CC(=O)O[C@@]12CO[C@@H]1C[C@H](OC1OCC(O)C(O)C1O)[C@@]1(C)C(=O)[C@H](O)C3=C(C)[C@@H](OC(=O)[C@H](O)[C@@H](NC(=O)c4ccccc4)c4ccccc4)C[C@@](O)([C@@H](OC(=O)c4ccccc4)C12)C3(C)C (stereo not given in full)	·	16	·	·	57*	IEC-6 tox confirm=46*
c1ccc2c(CNC3CCCCCC3)c[nH]c2c1	7	-3	20	27*	0	BaF3 tox 2=-2;JAK2V617F confrm=38*
COc1ccc(NC2=NCCCS2)cc1OC	·	7	·	·	-4
CCCCN=C[C@]12CCC(O)CC1(O)CCC1[C@@H]2CC[C@]2(C)[C@H](C3C=CC(=O)O3)CCC12O (stereo not given in full)	·	106*	·	·	-3	KLF5 inh confirm=105*;IEC-6 tox-2=-1
COC(=O)C[C@]1(C(=O)OC)CN(C#N)N(c2ccc(Cl)cc2)C12c1ccccc1-c1ccccc12	97*	37	96*	98*	101*	IEC-6 tox confirm=93*
Cc1ccccc1-n1c(/C=C/c2ccccn2)nc2ccccc2c1=O	-4	-16	·	2	-2
Cc1cc(OCC(=O)NC(Cc2ccc(Cl)cc2)C(=O)O)c2c3c(c(=O)oc2c1)CCCC3 (stereo not given)	·	-12	·	·	0
CCN1C[C@]2(OC(=O)c3ccccc3NC(C)=O)CCC(OC)C34C5C[C@H]6C(OC)[C@]5(O)[C@](O)(C[C@@H]6OC)C(C[C@@H]32)[C@H]14 (stereo not given in full)	·	0	·	·	1
C=CCn1c(C)c(C=C2C(=O)NC(=O)NC2=O)c2ccccc21	·	-17	·	·	3
OC1/C(=C/c2ccccc2F)N2CCC1CC2 (stereo not given)	2	-19	7	-3	1
c1ccc2c(CN3CCCCCC3)c[nH]c2c1	26	-27	-20	62*	1	BaF3 tox 2=11;JAK2V617F confrm=76*
C[C@H]1[C@H](OC(=O)CCC(=O)NCc2ccc(C(=O)O)cc2)O[C@@H]2O[C@@]3(C)CC[C@H]4[C@H](C)CC[C@@H]1C24OO3	·	80*	·	·	24*	KLF5 inh confirm=84*;IEC-6 tox-2=26*;IEC-6 tox confirm=21
CC1(C)C2([N+](=O)[O-])CN3CC1([N+](=O)[O-])CN(C2)C3c1ccccn1 (stereo not given)	0	-22	·	-1	-7
CCNC(=S)NCCC1=c2ccccc2=N/C1=C\c1c(O)n(C)c(=O)n(C)c1=O	-3	-13	·	-2	-1
COc1ccc(CNCCc2c(C)[nH]c3ccc(OC(F)(F)F)cc23)c(OC)c1	·	-12	·	·	38*	IEC-6 tox confirm=22*
COc1ccc(C2=CC(c3ccc(OC)c(OC)c3)c3c(c4ccccc4oc3=O)O2)cc1OC (stereo not given)	-1	-2	·	0	28*	IEC-6 tox confirm=21
C[C@]12CCC3C(CCC4=CC(O)CC[C@@]43/C=N/O)C1(O)CCC2C1=CC(=O)OC1 (stereo not given in full)	·	91*	·	·	1	KLF5 inh confirm=104*;IEC-6 tox-2=-10
CNCCc1c[nH]c2ccccc12	4	-22	2	-1	5
Cc1cccc(-n2c(O)c(/C=C3/C(c4ccccc4)=Nc4ccccc43)c(=O)[nH]c2=O)c1	74*	23	·	82*	70*	IEC-6 tox confirm=58*
Cc1ccc(-n2c(O)c(C=NCCCn3ccnc3)c(=O)[nH]c2=O)cc1	-6	-21	·	0	0
C(CCc1nn[nH]n1)CCc1nn[nH]n1	6	0	1	0	-4
SMILES	BaF3 tox	KLF5 inhibitor	APP 5UTR inh	Ba/F3 V617F tox	IEC-6 tox-1	others
N#CC(C#N)=C(N)c1cccnc1	16	-38	-12	34*	-8	BaF3 tox 2=-4;JAK2V617F confrm=-2
CCCCCC(=O)N[C@@H](c1ccccc1)[C@@H](O)C(=O)O[C@H]1C[C@@]2(O)[C@@H](OC(=O)c3ccccc3)C3[C@](C)(C(=O)[C@H](O)C(=C1C)C2(C)C)[C@@H](OC1OCC(O)C(O)C1O)C[C@H]1OC[C@@]31OC(C)=O (stereo not given in full)	·	17	·	·	68*	IEC-6 tox confirm=54*
CC(=O)c1ccc(OC(C)C)c(Cc2c(O)[nH]c(=S)[nH]c2=O)c1	2	5	18	-6	1
CCOc1ccc(N2C(=O)/C(=C\c3cccs3)C(=O)NC2=S)cc1	12	-18	7	63*	-8	BaF3 tox 2=-5;JAK2V617F confrm=-5
COc1ccc2[nH]c(C)c(CCNCc3cc(OC)c(OC)c(OC)c3)c2c1	7	-12	-2	3	4
Cc1nc2ccccc2c(=O)n1-c1ccc(Br)cn1	51*	-31	·	25*	22*	IEC-6 tox confirm=-2
CN(C)C(=S)SSC(=S)N(C)C	-3	22	95*	39*	102*	BaF3 tox 2=0;JAK2V617F confrm=99*
Cc1cccc(NC(=O)N2C[C@H]3C[C@@H](C2)c2cccc(=O)n2C3)c1	·	-1	·	·	-9
Cc1c2ccncc2c(C)c2c1[nH]c1ccccc12	74*	4	67*	84*	49*	IEC-6 tox confirm=49*
O=[N+]([O-])NC1=NCCN1Cc1ccc(Cl)nc1	·	-22	·	·	48*	IEC-6 tox confirm=4
COc1ccc(OCC(=O)N2CCCC(N3CCN(c4ccccc4C)CC3)C2)cc1 (stereo not given)	·	-21	·	·	-7
O=C(Cn1cnc2ccccc2c1=O)NCC(=O)N1CCC2(CC1)OCCO2	37*	-19	-5	0	0

Screening data: PubChem, several laboratories
